From PubChem BioAssay (NCI) come the findings set out here.

Where “and” joins values, the source holds several entries; their conditions need not be identical. Equal entries are not always repeated. Compounds without any hit were thinned out: in the full panel of roughly 79,000, 15% have a hit. Unmarked numbers belong to inactive results. Calls of active or inactive are those of the source. Cut-off read from the data, not from the text of the source: active = growth inhibition above about 70%; inactive = the rest.

Assay [1] in a line: NCI Yeast Anticancer Drug Screen. Data for the rad50 strain (AID 155).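 Note: 0% = growth of vehicle-only cultures of the same strain.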 To be noted: S. cerevisiae rad50 strain growth inhibition; at 50.0 µM; active compounds read high. The procedure, abridged: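 Compounds were tested on a yeast strain with an engineered DNA damage repair alteration; the reported value is growth inhibition normalised to vehicle treatment.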
Assay [2] is described as follows: NCI Yeast Anticancer Drug Screen. Data for the mec2-1 strain (AID 157). To be noted: S. cerevisiae mec2-1 strain, at 50.0 µM, active compounds read high. In outline: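 Cells of the genetically defined mec2-1 yeast strain are incubated with test compound. Inhibition of growth is calculated against vehicle-treated controls.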
Assay [3] in a line: NCI Yeast Anticancer Drug Screen. Data for the sgs1 mgt1 strain (AID 161).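 Note: 0% = growth of cultures given vehicle only.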 To be noted: S. cerevisiae sgs1 mgt1 strain, at 50.0 µM, active compounds read high. The procedure, abridged: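 Genetically altered yeast, compound exposure, growth inhibition relative to vehicle.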
The nature of assay [4]: NCI Yeast Anticancer Drug Screen. Data for the cln2 rad14 strain (AID 165).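 Note: 0% = growth equal to vehicle treated cultures.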 The following applies: S. cerevisiae cln2 rad14 strain, at 50.0 µM, active compounds read high. In outline: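 The screen exposed genetically defined yeast (cln2 rad14) to test compounds and scored growth inhibition relative to vehicle-treated controls.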
Assay [5] can be described thus: NCI Yeast Anticancer Drug Screen. Data for the bub3 strain (AID 167). The following applies: S. cerevisiae bub3 mutant strain, at 50.0 µM, active compounds read high. In outline: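 Growth of a checkpoint-deficient yeast mutant is measured after compound exposure. Values represent inhibition relative to vehicle.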
Assay [6] is described as follows: NCI Yeast Anticancer Drug Screen. Data for the mlh1 rad18 strain (AID 175). The following applies: S. cerevisiae mlh1 rad18 strain growth inhibition; at 50.0 µM; active compounds read high. In outline: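 Compound-treated yeast growth, normalised to vehicle controls. Strain bears defined DNA repair mutations.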

With `CN1CCC2CC(=O)NC1(C)C2(C)C` (configuration not stated), the growth inhibition in assay [1] was 13.2%; in assay [2], 2.05%; in assay [3] it was 17.9%; in assay [4], 4.5%; in assay [5] it was -2.2%; in assay [6], 11.9%.

With `COc1ccc(C2=CC3=CCC4C(CCC5(C)C(O)CCC45)C3(C)CC2)s1` (configuration not stated), the growth inhibition in assay [1] was 19.2%; in assay [2], 11.7%; in assay [3], 29.6%; in assay [4] it was -0.6%; in assay [5] it was -0.1%; in assay [6], 26.1%.

Consider `CCN(CCCl)c1cc(C(=O)NCCCN(C)CCCNC(=O)c2cc(N(CC)CCCl)c([N+](=O)[O-])cc2[N+](=O)[O-])c([N+](=O)[O-])cc1[N+](=O)[O-]`, for which the growth inhibition in assay [1] was -4.75%; in assay [2] it was -2.9%; in assay [3], -17%; in assay [4], -4.05%; in assay [5] it was -2.2%; in assay [6], -9%.

With `O=C1C(=O)c2ccccc2C(O)=C1CN(CCCl)CCCl`, the growth inhibition in assay [1] is 31.6%; in assay [2] it was 17.9%; in assay [3], 27.2%; in assay [4] it was -21.9%; in assay [5], 30.8%; in assay [6], 29.8%.

As to `CCN(CC)C(=S)SC1C(=O)NC(=O)NC1=O`, the growth inhibition in assay [1] was 23.3%; in assay [2] it was -15.4%; in assay [3] it was 20.1%; in assay [4], 20.6%; in assay [5] it was 1.9%; in assay [6], 16.1%.

For the compound `COC(=O)C1C(=O)CC2N(C)C1C(C)(C)C2(C)C` (configuration not stated), the growth inhibition in assay [1] was 47.9%; in assay [2], 21.4%; in assay [3], 60.6%; in assay [4] it was 4.8%; in assay [5], 38.4%; in assay [6], 56.1%.

In the case of `COc1cc(N=Nc2cccc(C(=O)O)c2)ccc1N(CCCl)CCCl`, the growth inhibition in assay [1] is -12.4%; in assay [2], -16.4%; in assay [3] it was -30.9%; in assay [4], 17.7%; in assay [5], -3.3%; in assay [6], -23.3%.

Take `Cc1nc2ccc(Br)cc2c(=O)n1-c1ccc(N)cc1`: the growth inhibition in assay [1] was -25.9%; in assay [2], -2.4%; in assay [3] it was -28.1%; in assay [4] it was 16.2%; in assay [5] it was -8.2%; in assay [6], 5.8%.

For the compound `CC[n+]1c(/C=C/c2ccc(N(CCCl)CCCl)cc2)ccc2cc(NC(=O)/C=C/c3ccccc3)ccc21`, the growth inhibition is 82.1% (active) in assay [1]; 86.5% (active) in assay [2]; 87.7% (active) in assay [3]; 85.5% (active) in assay [4]; 86.5% (active) in assay [5]; 82% (active) in assay [6].

Consider `CC(C)(O)C1=CC23CC(C)(C(=O)O)C4CCCCC4(C)C2CC1OO3` (configuration not stated), for which the growth inhibition in assay [1] is 21.4%; in assay [2], -7.3%; in assay [3], 32%; in assay [4], 11.4%; in assay [5], -10.3%; in assay [6], 25.4%.

Consider `O=C(O)C(=O)O.[Ru].c1cnc2c(c1)ccc1cccnc12.c1cnc2c(c1)ccc1cccnc12`, for which the growth inhibition in assay [1] was 25.1%; in assay [2], -10.9%; in assay [3], 2.95%; in assay [4], 5.45%; in assay [5] it was -2.2%; in assay [6] it was 5.25%.

In the case of `CCC(=O)O[C@H]1CC[C@H]2[C@@H]3CCC4=C/C(=N/NC(=O)c5cccc6c(=O)c7ccccc7[nH]c56)CC[C@]4(C)[C@H]3CC[C@]12C`, the growth inhibition in assay [1] was 13.7%; in assay [2], 15.5%; in assay [3], -16.4%; in assay [4], -8.75%; in assay [5], -17.2%; in assay [6] it was -7.95%.

For `CCC1(CC)C(=O)N(C)P(=O)(Oc2ccccc2)N(C)C1=O`, the growth inhibition in assay [1] is 5.7%; in assay [2], 15.4%; in assay [3] it was 9.3%; in assay [4], 1.6%; in assay [5], 7.1%; in assay [6], 4.6%.

Turning to `CCC1CN2CCC3(C(=O)Nc4ccccc43)C2CC1/C(=C/OC)C(=O)OC` (configuration not stated), the growth inhibition in assay [1] is -1.8%; in assay [2], -12.3%; in assay [3], 7.85%; in assay [4], 2.55%; in assay [5], 13.7%; in assay [6], 12.4%.

As to `Br[CH](Br)[Hg][c]1ccccc1`, the growth inhibition in assay [1] is 99.2% (active); in assay [2], 99.5% (active); in assay [3], 94.3% (active); in assay [4], 99.2% (active); in assay [5], 99.2% (active); in assay [6] it was 99.2% (active).

For `CC(=O)[O-].N.N.N.N.[Co+3].[O-][Cl+3]([O-])([O-])[O-].[OH3+]`, the growth inhibition in assay [1] was -2.35%; in assay [2], 7.3%; in assay [3], -1.45%; in assay [4] it was 16.1%; in assay [5], 21.9%; in assay [6], 2.7%.

Turning to `CC(=O)C1C(c2ccccc2)C2(C)OC(=O)C(C#N)C12C` (configuration not stated), the growth inhibition in assay [1] is -17.6%; in assay [2] it was 18.9%; in assay [3], 9%; in assay [4], 32.3%; in assay [5], 21.8%; in assay [6], 33.2%.

`O=[N+]([O-])c1ccc(/C=N\NP(Br)(c2ccccc2)(c2ccccc2)c2ccccc2)cc1`: the growth inhibition in assay [1] was 15.4%; in assay [2] it was 0.3%; in assay [3], 26.9%; in assay [4] it was 3.95%; in assay [5], -2.5%; in assay [6] it was 4.75%.

In the case of `COc1ccc(CCNC2(C#N)CCCCC2)cc1OC`, the growth inhibition was -9.5% in assay [1]; -29.8% in assay [2]; 0.05% in assay [3]; 10.2% in assay [4]; -5.75% in assay [5]; -5.25% in assay [6].

As to `COc1ccc(NC(=O)C(=O)C(CC2C(=O)NC(=S)NC2=O)C(=O)c2ccc3ccccc3c2)c([N+](=O)[O-])c1` (configuration not stated), the growth inhibition in assay [1] was -10.7%; in assay [2] it was 1.35%; in assay [3] it was 13.1%; in assay [4], -30.1%; in assay [5] it was 31.2%; in assay [6], 3.5%.

Consider `O=C(/C=C/c1ccccc1)Nc1ccc(Cl)cc1C(=O)c1ccccc1`, for which the growth inhibition was -2.6% in assay [1]; 14.8% in assay [2]; 7.6% in assay [3]; -6.6% in assay [4]; 40.4% in assay [5]; 20.4% in assay [6].

Regarding `O=P1(N(CCCl)CCCl)Nc2cc3ccccc3cc2N1`, the growth inhibition is -5.65% in assay [1]; -15.7% in assay [2]; -4.45% in assay [3]; -108% in assay [4]; -15.5% in assay [5]; -14.6% in assay [6].

Consider `O=C(Nc1cccc(Cl)c1)OCC(Cl)(Cl)Cl`, for which the growth inhibition in assay [1] is 99.6% (active); in assay [2], 99.8% (active); in assay [3], 99.4% (active); in assay [4] it was 99.8% (active); in assay [5] it was 99.3% (active); in assay [6] it was 99.7% (active).

In the case of `CN1CCC23CC=CCC2C1Cc1ccc([N+](=O)[O-])cc13` (configuration not stated), the growth inhibition in assay [1] was -4.15%; in assay [2], 11.3%; in assay [3] it was 7.25%; in assay [4], -3.15%; in assay [5], 2.4%; in assay [6] it was 35%.

Turning to `NC(CCP(=O)(O)O)C(=O)O` (configuration not stated), the growth inhibition in assay [1] is 1.1% and -34.8%; in assay [2], -3.5% and -15.6%; in assay [3], -5.6% and -33.7%; in assay [4], -3.25% and 6.1%; in assay [5] it was 7.7% and -23.5%; in assay [6], -5.75% and -18.1%.

For the compound `CNC(=O)Oc1cccc2c1C(=O)OC2=O`, the growth inhibition is -2.7% in assay [1]; 4.25% in assay [2]; -6.55% in assay [3]; -25.1% in assay [4]; 2.15% in assay [5]; 7.1% in assay [6].

With `NC1(P(=O)(O)O)CCCCC1`, the growth inhibition is 2.5% in assay [1]; -3% in assay [2]; -22.4% in assay [3]; -52% in assay [4]; -31.6% in assay [5]; -10.5% in assay [6].

In the case of `O=P(Nc1ccc(Cl)cc1)(Oc1ccccc1)N(CCCl)CCCl` (configuration not stated), the growth inhibition is 3.75% in assay [1]; -1.55% in assay [2]; -6.75% in assay [3]; -9.4% in assay [4]; -7.95% in assay [5]; 0.9% in assay [6].

On to `CCOC(=O)C[CH2][Sn]([Cl])([Cl])[Cl]`, for which the growth inhibition is 17.4% in assay [1]; 22.5% in assay [2]; 21.1% in assay [3]; 12.3% in assay [4]; 4.3% in assay [5]; 20.9% in assay [6].

`CCC[CH2][Sn]([CH2]CCC)([CH2]CCC)[CH2]CC[N+](C)(CCO)CCO.CS(=O)(=O)[O-]`: the growth inhibition was 99.4% (active) in assay [1]; 99.2% (active) in assay [2]; 99.7% (active) in assay [3]; 99.3% (active) in assay [4]; 99.5% (active) in assay [5]; 99.2% (active) in assay [6].

`O=C(O)c1ccc(Cl)c(Cl)c1`: the growth inhibition is 1.7% in assay [1]; -5.4% in assay [2]; 3.9% in assay [3]; -14.2% in assay [4]; 5.95% in assay [5]; 0.45% in assay [6].

On to `O=C1/C(=C\c2cc3ccccc3c3ccccc23)N2CCC1CC2`, for which the growth inhibition in assay [1] was 11.1%; in assay [2], -10.2%; in assay [3] it was -12%; in assay [4], -7.35%; in assay [5], -3.1%; in assay [6], 1%.

In the case of `C/C(=C\C(C)C)C1(C)C(=O)NC(=O)NC1=O`, the growth inhibition in assay [1] was 8.85%; in assay [2], 11.4%; in assay [3] it was -6.3%; in assay [4], 4.95%; in assay [5], 4.4%; in assay [6], -19.3%.

Take `Cc1c([N+](=O)[O-])cc(C(C)(C)C)c(O)c1[N+](=O)[O-]`: the growth inhibition in assay [1] is 60.6%; in assay [2] it was 63.1%; in assay [3] it was 72.2% (active); in assay [4] it was 43.5%; in assay [5], 27.1%; in assay [6], 70.6% (active).

On to `c1ccc2c(c1)oc1ccccc12`, for which the growth inhibition in assay [1] was 2.05%; in assay [2] it was 11.3%; in assay [3], 7.2%; in assay [4], -64.5%; in assay [5], 4%; in assay [6] it was -4.1%.

Regarding `CN1C(=O)C(=Cc2cccc([N+](=O)[O-])c2)C(=O)N(C)C1=O`, the growth inhibition in assay [1] was 17.4%; in assay [2], 14.3%; in assay [3] it was 2.15%; in assay [4] it was 26.1%; in assay [5] it was 10.8%; in assay [6], -9.55%.

As to `O=S1(=O)c2ccccc2-c2ccccc21`, the growth inhibition in assay [1] was -5%; in assay [2] it was -7.95%; in assay [3] it was -13.8%; in assay [4] it was -3.5%; in assay [5], -11.6%; in assay [6], 5.65%.
